Data reported in paper PMC11006913.

Columns and labels:
Experiment in all cases: PBM; 200 nM protein, PBS
Details in all cases: dsDNA, one strand shown
NKX3-2 [1] = target: NKX3-2 (Homo sapiens, UniProt P78367 192-278, P234S)
NKX3-2 [2] = target: NKX3-2 (Homo sapiens, UniProt P78367 192-278)
CRX = CRX (Homo sapiens, UniProt O43186 26-111, R41L)
ALX1 = ALX1 (Homo sapiens, UniProt Q15699 118-204)
HOXA4 = HOXA4 (Homo sapiens, UniProt Q00056 201-287, W262F)
ALX3 = ALX3 (Homo sapiens, UniProt O95076 139-225, N203S)
HOXA2 = HOXA2 (Homo sapiens, UniProt O43364 129-215)
NKX2-5 = NKX2-5 (Homo sapiens, UniProt P52952 125-210)
Chain of NKX2-5 (P52952 125-210): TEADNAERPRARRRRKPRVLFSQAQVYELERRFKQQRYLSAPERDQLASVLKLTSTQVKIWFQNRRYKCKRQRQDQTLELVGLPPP

Chain of NKX3-2 (Homo sapiens, UniProt P78367 192-278) (P78367 192-278): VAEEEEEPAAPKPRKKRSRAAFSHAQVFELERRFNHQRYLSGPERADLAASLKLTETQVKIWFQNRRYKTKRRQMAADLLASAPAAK
Chain of NKX3-2 (Homo sapiens, UniProt P78367 192-278, P234S) (P78367 192-278 P234S): as the sequence (P78367 192-278) above, with P43S counted along it
Chain of HOXA2 (O43364 129-215): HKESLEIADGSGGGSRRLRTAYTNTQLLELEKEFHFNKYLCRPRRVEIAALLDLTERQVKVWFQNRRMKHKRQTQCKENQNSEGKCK
Chain of CRX (O43186 26-111 R41L): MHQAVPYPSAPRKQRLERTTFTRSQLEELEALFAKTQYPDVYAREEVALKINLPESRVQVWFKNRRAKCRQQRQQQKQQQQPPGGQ
Chain of HOXA4 (Q00056 201-287 W262F): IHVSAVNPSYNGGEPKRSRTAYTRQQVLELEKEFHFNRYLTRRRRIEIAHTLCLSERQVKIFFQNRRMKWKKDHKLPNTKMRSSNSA
Chain of ALX1 (Q15699 118-204): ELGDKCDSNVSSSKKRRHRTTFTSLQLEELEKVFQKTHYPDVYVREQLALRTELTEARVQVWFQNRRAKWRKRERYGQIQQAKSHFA
Chain of ALX3 (O95076 139-225 N203S): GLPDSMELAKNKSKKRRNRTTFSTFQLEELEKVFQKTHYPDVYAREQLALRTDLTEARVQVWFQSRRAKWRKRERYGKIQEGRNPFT

## GCACCCAA
NKX3-2 [1]
  binding signal: 10.6 upbm affinity estimate (log intensity, higher = more binding, comparable within an allelic series)
NKX3-2 [2]
  binding signal: 10.6 upbm affinity estimate (log intensity, higher = more binding, comparable within an allelic series)

## CGTTAACG
NKX3-2 [1]
  binding signal: 10.4 upbm affinity estimate (log intensity, higher = more binding, comparable within an allelic series)
NKX3-2 [2]
  binding signal: 10.5 upbm affinity estimate (log intensity, higher = more binding, comparable within an allelic series)

## CCTATGGC
NKX3-2 [1]
  binding signal: 10.6 upbm affinity estimate (log intensity, higher = more binding, comparable within an allelic series)
NKX3-2 [2]
  binding signal: 10.6 upbm affinity estimate (log intensity, higher = more binding, comparable within an allelic series)

## ACGGGACG
NKX3-2 [1]
  binding signal: 10.4 upbm affinity estimate (log intensity, higher = more binding, comparable within an allelic series)
NKX3-2 [2]
  binding signal: 10.4 upbm affinity estimate (log intensity, higher = more binding, comparable within an allelic series)

## AGGCATGG
NKX3-2 [1]
  binding signal: 10.6 upbm affinity estimate (log intensity, higher = more binding, comparable within an allelic series)
NKX3-2 [2]
  binding signal: 10.5 upbm affinity estimate (log intensity, higher = more binding, comparable within an allelic series)

## GAGACCGC
NKX3-2 [1]
  binding signal: 10.7 upbm affinity estimate (log intensity, higher = more binding, comparable within an allelic series)
NKX3-2 [2]
  binding signal: 10.7 upbm affinity estimate (log intensity, higher = more binding, comparable within an allelic series)

## GAGTACAC
NKX3-2 [1]
  binding signal: 12.1 upbm affinity estimate (log intensity, higher = more binding, comparable within an allelic series)
NKX3-2 [2]
  binding signal: 12.2 upbm affinity estimate (log intensity, higher = more binding, comparable within an allelic series)

## CGGTGAGC
NKX3-2 [1]
  binding signal: 10.6 upbm affinity estimate (log intensity, higher = more binding, comparable within an allelic series)
NKX3-2 [2]
  binding signal: 10.7 upbm affinity estimate (log intensity, higher = more binding, comparable within an allelic series)

## AACCAGCC
NKX3-2 [1]
  binding signal: 10.4 upbm affinity estimate (log intensity, higher = more binding, comparable within an allelic series)
NKX3-2 [2]
  binding signal: 10.4 upbm affinity estimate (log intensity, higher = more binding, comparable within an allelic series)

## GCCCCCGA
NKX3-2 [1]
  binding signal: 10.4 upbm affinity estimate (log intensity, higher = more binding, comparable within an allelic series)
NKX3-2 [2]
  binding signal: 10.4 upbm affinity estimate (log intensity, higher = more binding, comparable within an allelic series)

## ACCACGGC
NKX3-2 [1]
  binding signal: 10.5 upbm affinity estimate (log intensity, higher = more binding, comparable within an allelic series)
NKX3-2 [2]
  binding signal: 10.5 upbm affinity estimate (log intensity, higher = more binding, comparable within an allelic series)

## CACTTACG
NKX3-2 [1]
  binding signal: 12.7 upbm affinity estimate (log intensity, higher = more binding, comparable within an allelic series)
NKX3-2 [2]
  binding signal: 12.8 upbm affinity estimate (log intensity, higher = more binding, comparable within an allelic series)

## CTGCCGCA
NKX3-2 [1]
  binding signal: 10.7 upbm affinity estimate (log intensity, higher = more binding, comparable within an allelic series)
NKX3-2 [2]
  binding signal: 10.6 upbm affinity estimate (log intensity, higher = more binding, comparable within an allelic series)

## ATCCCGCC
NKX3-2 [1]
  binding signal: 10.7 upbm affinity estimate (log intensity, higher = more binding, comparable within an allelic series)
NKX3-2 [2]
  binding signal: 10.7 upbm affinity estimate (log intensity, higher = more binding, comparable within an allelic series)

## CCAGACCA
NKX3-2 [1]
  binding signal: 10.6 upbm affinity estimate (log intensity, higher = more binding, comparable within an allelic series)
NKX3-2 [2]
  binding signal: 10.5 upbm affinity estimate (log intensity, higher = more binding, comparable within an allelic series)

## AGGCGCCG
NKX3-2 [1]
  binding signal: 10.5 upbm affinity estimate (log intensity, higher = more binding, comparable within an allelic series)
NKX3-2 [2]
  binding signal: 10.5 upbm affinity estimate (log intensity, higher = more binding, comparable within an allelic series)

## CGAGTGCA
NKX3-2 [1]
  binding signal: 11.7 upbm affinity estimate (log intensity, higher = more binding, comparable within an allelic series)
NKX3-2 [2]
  binding signal: 11.8 upbm affinity estimate (log intensity, higher = more binding, comparable within an allelic series)

## CGACCTAG
NKX3-2 [1]
  binding signal: 10.6 upbm affinity estimate (log intensity, higher = more binding, comparable within an allelic series)
NKX3-2 [2]
  binding signal: 10.6 upbm affinity estimate (log intensity, higher = more binding, comparable within an allelic series)

## CCCGAATC
NKX3-2 [1]
  binding signal: 10.4 upbm affinity estimate (log intensity, higher = more binding, comparable within an allelic series)
NKX3-2 [2]
  binding signal: 10.4 upbm affinity estimate (log intensity, higher = more binding, comparable within an allelic series)

## AAAAGGGT
NKX3-2 [1]
  binding signal: 11.5 upbm affinity estimate (log intensity, higher = more binding, comparable within an allelic series)
NKX3-2 [2]
  binding signal: 11.6 upbm affinity estimate (log intensity, higher = more binding, comparable within an allelic series)

## CCAGGCAA
NKX3-2 [1]
  binding signal: 10.7 upbm affinity estimate (log intensity, higher = more binding, comparable within an allelic series)
NKX3-2 [2]
  binding signal: 10.6 upbm affinity estimate (log intensity, higher = more binding, comparable within an allelic series)

## CGGCTGGC
NKX3-2 [1]
  binding signal: 10.4 upbm affinity estimate (log intensity, higher = more binding, comparable within an allelic series)
NKX3-2 [2]
  binding signal: 10.4 upbm affinity estimate (log intensity, higher = more binding, comparable within an allelic series)

## CCTAAGTA
NKX3-2 [1]
  binding signal: 12.1 upbm affinity estimate (log intensity, higher = more binding, comparable within an allelic series)
NKX3-2 [2]
  binding signal: 12.1 upbm affinity estimate (log intensity, higher = more binding, comparable within an allelic series)

## CGCGGCCG
NKX3-2 [1]
  binding signal: 10.2 upbm affinity estimate (log intensity, higher = more binding, comparable within an allelic series)
NKX3-2 [2]
  binding signal: 10.2 upbm affinity estimate (log intensity, higher = more binding, comparable within an allelic series)

## AACGCCGG
NKX3-2 [1]
  binding signal: 10.6 upbm affinity estimate (log intensity, higher = more binding, comparable within an allelic series)
NKX3-2 [2]
  binding signal: 10.6 upbm affinity estimate (log intensity, higher = more binding, comparable within an allelic series)

## CCAGGTTA
NKX3-2 [1]
  binding signal: 10.6 upbm affinity estimate (log intensity, higher = more binding, comparable within an allelic series)
NKX3-2 [2]
  binding signal: 10.8 upbm affinity estimate (log intensity, higher = more binding, comparable within an allelic series)

## GCCCTCAA
NKX3-2 [1]
  binding signal: 11.6 upbm affinity estimate (log intensity, higher = more binding, comparable within an allelic series)
NKX3-2 [2]
  binding signal: 11.7 upbm affinity estimate (log intensity, higher = more binding, comparable within an allelic series)

## CGCTGCGA
NKX3-2 [1]
  binding signal: 10.5 upbm affinity estimate (log intensity, higher = more binding, comparable within an allelic series)
NKX3-2 [2]
  binding signal: 10.5 upbm affinity estimate (log intensity, higher = more binding, comparable within an allelic series)

## AAGTGACG
NKX3-2 [1]
  binding signal: 11.7 upbm affinity estimate (log intensity, higher = more binding, comparable within an allelic series)
NKX3-2 [2]
  binding signal: 11.9 upbm affinity estimate (log intensity, higher = more binding, comparable within an allelic series)

## AAGTAGGT
NKX3-2 [1]
  binding signal: 11.7 upbm affinity estimate (log intensity, higher = more binding, comparable within an allelic series)
NKX3-2 [2]
  binding signal: 11.8 upbm affinity estimate (log intensity, higher = more binding, comparable within an allelic series)

## AAGTATAC
NKX3-2 [1]
  binding signal: 11.6 upbm affinity estimate (log intensity, higher = more binding, comparable within an allelic series)
NKX3-2 [2]
  binding signal: 11.7 upbm affinity estimate (log intensity, higher = more binding, comparable within an allelic series)

## GGCTCCCC
NKX3-2 [1]
  binding signal: 10.6 upbm affinity estimate (log intensity, higher = more binding, comparable within an allelic series)
NKX3-2 [2]
  binding signal: 10.6 upbm affinity estimate (log intensity, higher = more binding, comparable within an allelic series)

## ACGGCAGC
NKX3-2 [1]
  binding signal: 10.6 upbm affinity estimate (log intensity, higher = more binding, comparable within an allelic series)
NKX3-2 [2]
  binding signal: 10.5 upbm affinity estimate (log intensity, higher = more binding, comparable within an allelic series)

## AGCCGCGC
NKX3-2 [1]
  binding signal: 10.5 upbm affinity estimate (log intensity, higher = more binding, comparable within an allelic series)
NKX3-2 [2]
  binding signal: 10.5 upbm affinity estimate (log intensity, higher = more binding, comparable within an allelic series)

## CAAGGGTC
NKX3-2 [1]
  binding signal: 11.7 upbm affinity estimate (log intensity, higher = more binding, comparable within an allelic series)
NKX3-2 [2]
  binding signal: 11.8 upbm affinity estimate (log intensity, higher = more binding, comparable within an allelic series)

## GCCACTCA
NKX3-2 [1]
  binding signal: 12.6 upbm affinity estimate (log intensity, higher = more binding, comparable within an allelic series)
NKX3-2 [2]
  binding signal: 12.7 upbm affinity estimate (log intensity, higher = more binding, comparable within an allelic series)

## ACCAAGAG
NKX3-2 [1]
  binding signal: 11.7 upbm affinity estimate (log intensity, higher = more binding, comparable within an allelic series)
NKX3-2 [2]
  binding signal: 11.8 upbm affinity estimate (log intensity, higher = more binding, comparable within an allelic series)

## CCCCGCAA
NKX3-2 [1]
  binding signal: 10.7 upbm affinity estimate (log intensity, higher = more binding, comparable within an allelic series)
NKX3-2 [2]
  binding signal: 10.7 upbm affinity estimate (log intensity, higher = more binding, comparable within an allelic series)

## GGACCCGA
NKX3-2 [1]
  binding signal: 10.6 upbm affinity estimate (log intensity, higher = more binding, comparable within an allelic series)
NKX3-2 [2]
  binding signal: 10.6 upbm affinity estimate (log intensity, higher = more binding, comparable within an allelic series)

## CGGGCAGC
NKX3-2 [1]
  binding signal: 10.6 upbm affinity estimate (log intensity, higher = more binding, comparable within an allelic series)
NKX3-2 [2]
  binding signal: 10.5 upbm affinity estimate (log intensity, higher = more binding, comparable within an allelic series)

## GCCCGGCC
NKX3-2 [1]
  binding signal: 10.3 upbm affinity estimate (log intensity, higher = more binding, comparable within an allelic series)
NKX3-2 [2]
  binding signal: 10.2 upbm affinity estimate (log intensity, higher = more binding, comparable within an allelic series)

## ACCAGGCT
NKX3-2 [1]
  binding signal: 10.6 upbm affinity estimate (log intensity, higher = more binding, comparable within an allelic series)
NKX3-2 [2]
  binding signal: 10.6 upbm affinity estimate (log intensity, higher = more binding, comparable within an allelic series)

## CCCACTTC
NKX3-2 [1]
  binding signal: 12.7 upbm affinity estimate (log intensity, higher = more binding, comparable within an allelic series)
NKX3-2 [2]
  binding signal: 12.8 upbm affinity estimate (log intensity, higher = more binding, comparable within an allelic series)

## AAGTGCCG
NKX3-2 [1]
  binding signal: 12.5 upbm affinity estimate (log intensity, higher = more binding, comparable within an allelic series)
NKX3-2 [2]
  binding signal: 12.6 upbm affinity estimate (log intensity, higher = more binding, comparable within an allelic series)

## ACCGCTGG
NKX3-2 [1]
  binding signal: 10.5 upbm affinity estimate (log intensity, higher = more binding, comparable within an allelic series)
NKX3-2 [2]
  binding signal: 10.5 upbm affinity estimate (log intensity, higher = more binding, comparable within an allelic series)

## CGGGTCGA
NKX3-2 [1]
  binding signal: 10.6 upbm affinity estimate (log intensity, higher = more binding, comparable within an allelic series)
NKX3-2 [2]
  binding signal: 10.6 upbm affinity estimate (log intensity, higher = more binding, comparable within an allelic series)

## TAAGAACA
NKX3-2 [1]
  binding signal: 11.4 upbm affinity estimate (log intensity, higher = more binding, comparable within an allelic series)
NKX3-2 [2]
  binding signal: 11.5 upbm affinity estimate (log intensity, higher = more binding, comparable within an allelic series)

## CGGTTGAC
NKX3-2 [1]
  binding signal: 10.5 upbm affinity estimate (log intensity, higher = more binding, comparable within an allelic series)
NKX3-2 [2]
  binding signal: 10.5 upbm affinity estimate (log intensity, higher = more binding, comparable within an allelic series)

## CAGGGAAG
NKX3-2 [1]
  binding signal: 10.5 upbm affinity estimate (log intensity, higher = more binding, comparable within an allelic series)
NKX3-2 [2]
  binding signal: 10.5 upbm affinity estimate (log intensity, higher = more binding, comparable within an allelic series)

## ACTAAGAC
CRX
  binding signal: 10.1 upbm affinity estimate (log intensity, higher = more binding, comparable within an allelic series)

## AGTATTAA
CRX
  binding signal: 11 upbm affinity estimate (log intensity, higher = more binding, comparable within an allelic series)

## GTCAACAA
ALX1
  binding signal: 7.43 upbm affinity estimate (log intensity, higher = more binding, comparable within an allelic series)

## CCATTAGA
HOXA4
  binding signal: 10.6 upbm affinity estimate (log intensity, higher = more binding, comparable within an allelic series)

## CTATATTA
ALX3
  binding signal: 8.73 upbm affinity estimate (log intensity, higher = more binding, comparable within an allelic series)

## AAATACCA
HOXA2
  binding signal: 9.01 upbm affinity estimate (log intensity, higher = more binding, comparable within an allelic series)

## GACACTAA
HOXA2
  binding signal: 9.38 upbm affinity estimate (log intensity, higher = more binding, comparable within an allelic series)

## AATTGACC
NKX2-5
  binding signal: 10.6 upbm affinity estimate (log intensity, higher = more binding, comparable within an allelic series)

## GGAGAGTA
NKX3-2 [2]
  binding signal: 11.6 upbm affinity estimate (log intensity, higher = more binding, comparable within an allelic series)

## CCCTCAAA
NKX3-2 [2]
  binding signal: 11.6 upbm affinity estimate (log intensity, higher = more binding, comparable within an allelic series)
